Results filed as inconclusive are left out. Calls of active or inactive are those of the source. How the source made its calls: active means hit-call score of the fitted dose curve at least 0.9, where 1 is the maximum; inconclusive means response in the unintended direction; inactive means score below 0.9.
Biological target: Peroxisome proliferator-activated receptor gamma (Homo sapiens) (UniProt P37231)
Experiment: ATG_PPARg_TRANS: Attagene TRANS-FACTORIAL HepG2 Assay for human Peroxisome Proliferator-activated Receptor-gamma (PPARg) (AID 2283007)
Description: ATG_TRANS is a cell-based, multiplexed-readout assay that uses HepG2, a human liver cell line, with measurements taken at 24 hours after chemical dosing in a 24-well plate.ATG_PPARg_TRANS is one of 30 assay component(s) measured or calculated from the ATG_TRANS assay. It is designed to make measurements of mRNA induction, a form of inducible reporter, as detected with fluorescence intensity signals by Reverse transcription polymerase chain reaction (RT-PCR) and Capillary electrophoresis technology.Data from the assay component ATG_PPARg_TRANS was analyzed into 1 assay endpoint. This assay endpoint, ATG_PPARg_TRANS, was analyzed in the positive analysis fitting direction relative to DMSO as the negative control and baseline of activity. Using a type of inducible reporter, measures of mRNA for gain-of-signal activity can be used to understand the reporter gene at the transcription factor-level as they relate to the gene PPARG. Furthermore, this assay endpoint can be referred to as a primary readout, because this assay has produced multiple assay endpoints where this one serves a reporter gene function. To generalize the intended target to other relatable targets, this assay endpoint is annotated to the nuclear receptor intended target family, where the subfamily is non-steroidal.
Human liver HepG2 cells are transiently transfected with multiple reporter transcription units (MRTUs) in 6-well plates using FuGene 6 reagent (Roche; 3 ml FuGene/1 mg DNA). The MRTU constructs are regulated by a cis-regulating element (promoter). […] A major difference between the CIS and TRANS system is that in CIS activities of endogenous TFs are measured, whereas the TRANS assay evaluates changes in activities of exogenous, chimeric NR-Gal4 proteins. […] At the end of 24 hour incubation, total RNA was isolated using TriZol reagent (Invitrogen). The isolated RNA is then reverse-transcribed using oligo(dT) primer and Mo-MLV reverse transcriptase (Invitrogen) with DNAse I (Ambion) treatment for 30 min. The one-tenth of the produced cDNA was amplified by PCR using Taq DNA polymerase (Invitrogen) and two reporter sequence-specific primers. The PCR products were fluorescently labeled by primer extension with 6-arboxyfluorescein (6-FAM) 5'-labeled reporter sequence-specific primer (2 min at 95 C, 20 s at 68 C and 10 min at 72 C) and these products were digested with 5U of HpaI (New England Biolabs) for 2h at 37 C. The fragments were purified using Qiaquick PCR columns (Qiagen), analyzed on an ABI 3130xL genetic analyzer (Applied Biosystems) with peak positions identified by using a set of X-rhodamine (ROX)-labeled MapMarker1000 molecular weight standards (BioVentures). The raw capillary electrophoresis data was processed using Attagraph software (Attagene).

Peroxisome proliferator-activated receptor gamma (Homo sapiens), sequence (P37231 whole entry, looked up): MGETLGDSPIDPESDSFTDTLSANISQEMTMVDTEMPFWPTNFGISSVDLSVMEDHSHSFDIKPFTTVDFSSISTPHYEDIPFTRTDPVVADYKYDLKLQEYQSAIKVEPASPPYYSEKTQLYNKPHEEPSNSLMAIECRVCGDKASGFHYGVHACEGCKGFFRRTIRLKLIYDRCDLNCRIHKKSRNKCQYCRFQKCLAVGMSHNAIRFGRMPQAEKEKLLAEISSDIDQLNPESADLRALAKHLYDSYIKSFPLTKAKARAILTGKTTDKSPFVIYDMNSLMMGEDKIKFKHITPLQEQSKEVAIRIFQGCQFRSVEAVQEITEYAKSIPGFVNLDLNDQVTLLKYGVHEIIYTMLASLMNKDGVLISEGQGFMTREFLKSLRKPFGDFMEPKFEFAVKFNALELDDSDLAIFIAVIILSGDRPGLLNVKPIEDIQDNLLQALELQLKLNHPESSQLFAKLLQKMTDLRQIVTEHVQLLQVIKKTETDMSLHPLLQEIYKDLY

outcome, inactive:
CCc1nccnc1C
CN(C)CCCN(C)C
O=C(Cl)c1cc(C(=O)Cl)cc(C(=O)Cl)c1
CC(C)c1ccc2cc(C(C)C)ccc2c1
CCN(CC#N)c1cccc(C)c1
c1cc(C(c2ccc(OCC3CO3)cc2)C(c2ccc(OCC3CO3)cc2)c2ccc(OCC3CO3)cc2)ccc1OCC1CO1 (stereo not given)
CCOC(=O)c1ccc(N(C)C)cc1
CC(=O)OCc1ccco1
CO[Si](CCC1CCC2OC2C1)(OC)OC (stereo not given)
CC(=O)OCCC1CCCCC1
Nc1ncn([C@@H]2O[C@H](CO)[C@@H](O)[C@H]2O)c(=O)n1
C=C1[C@H]2CC[C@@H]3[C@H]2C(C)(C)CCC[C@]13C
CCCC(C)CCC(C)=O (stereo not given)
C[Si](C)O[Si](C)(C)O[Si](C)(C)O[Si](C)C
O=C(O)CC(C(=O)O)C(CC(=O)O)C(=O)O (stereo not given)
CC(C)=CCC[C@H](C)CCO
O=C1Nc2ccccc2C1(c1ccc(O)cc1)c1ccc(O)cc1
CC(=O)c1ccc[nH]1
C=C(C)C(=O)OCCO
CCCCCCC(O)CO (stereo not given)
CC(=O)Oc1ccc(C)cc1
CN1C(=O)N(C)C(O)C1O (stereo not given)
Cc1cc(C)c(C)c(C)c1
CCCCCCCCCCCCCCCCCC#N
C(=CC=Nc1ccccc1)C=CNc1ccccc1
CCCCCC/C=C\CCCCCCCC(=O)O
Cc1cc(C)c(C)cc1C

AC50, active:
COC(=O)/C=C/C(C)=C\C=C\C(C)=C\C=C\C=C(C)\C=C\C=C(C)\C=C\C(=O)O 27.9 µM
O=C(C=Cc1ccccc1)OCc1ccccc1 0.162 µM
CC(CC=O)c1ccccc1 (stereo not given) 56.2 µM
CCCCCCCCCCOS(=O)(=O)O 22.6 µM
c1ccc(CCCc2ccncc2)cc1 13.9 µM
C=C(C)C(=O)OCCOc1ccccc1 28.5 µM
O=C(Oc1ccccc1)c1ccc2ccccc2c1O 15.9 µM
CCCCC(CC)CCC(CC(C)C)OS(=O)(=O)O (stereo not given) 36.6 µM
O=c1cc(-c2ccccc2)oc2ccccc12 1.1 µM
CCc1ccc2c(c1)C(=O)c1ccccc1C2=O 24.3 µM
O=C(O)Cc1c(Cl)ccc(Cl)c1Cl 52.1 µM
CC(C)(c1cc(Br)c(OCCO)c(Br)c1)c1cc(Br)c(OCCO)c(Br)c1 2.78 µM
Cc1cc(O)c(Cl)c(C)c1Cl 21.9 µM
